In the supplement of paper PMC12632987:
Whole data set: some 4,500 sequences, median “median log2 fold change of GCK-ALFA target abundance (FLAG IP / Myc IP barcode read proportion)” near 0.078, cut for the lowest 2% near -0.6. The full list was thinned out, with the lowest values kept by preference.

B1: GBRAP_52_6035 (protein)
chain: MEERMRELARRIVELLLAGREEEARRLIREAVETLSEEELKLLGEELARLAREAAPEDLDAIMEAAFLLADALEEGGYDEVLADDLLARVAAAAVANLQA
B2: GBRAP_52_6034 (protein)
chain: MRERMRRLAEEAVALALAGDEEGAKALIKEAVETLSEEELKLLGEELARLAREAAPEDLDAIMEVAFWLADALIEAGYDEVFADDLEARVARAAVENLQA
B3: GBRAP_52_6042 (protein)
chain: MEERMRELAEEILALYLEGREEEARKLIREAVETLSEEELKLLGEALAELAREAPPEHLDAYMQAAFDLADALEEAGYDEVLADDLEARVAAAAVENLKR
B4: GBRAP_160_4751 (protein)
chain: SEALKKLKEEVKKIFEEGIEMLKEVPAEEAPTVLRGVMGEVLMEVFSSEAASDELEEEVGEVVDKAEAEAAANANAPVEYHIELLEKAKKEILEIIEKEI
B5: GBRAP_52_6275 (protein)
chain: MEEEAERLAEEFIRVALEGSEEEIREFARRLVEEKSEELIARVLEIVVEKAEELNAEEIEKLLEAVLILEGELEEAGRDPLPAQDAAARLAKLHEEKLKE
B6: GBRAP_78_6606 (protein)
chain: EVEELLEEAIELLSKAAKLLKELPPEVRDELMDLLVEAMSLLLESIEEGPNLKLLEEALKHVEEAIELLKKEKTPEAEKIIKLLEEAKEKIEKAIKLLKK
B7: GBRAP_184_5238 (protein)
chain: KVLEVTVEAADAEELRAKLEAVFAEAEAAGARVRLDVLVEELTPEKVDVLTEEIARMAAAGLLDLVEVTSSTPIAEEHIDRLVAAADAAGVRLVIAEPDE
B8: GBRAP_57_6464 (protein)
chain: MSPLEKALEHFEKAIKLIEEGASLEEILEEVEKGLEELDHTLLLDILLLLDPSARSDLSREELRERLLELVRRYLEEKGREEALKALKLMAGQVEMALTE
B9: GBRAP_125_3136 (protein)
chain: KRAALLALAEALARAMGFSEEEIAEIRRLAEAHDPAQTIVAIFLAAGAEEAAELAAEVLDKLSEEEIAALRALAEAARDLPLEEAVARLLAALKEAKAKL
B10: GBRAP_52_6252 (protein)
chain: MRARLRADAREILELVKEGREEEARRLAREIAETYNEEELRLFIDEFAALAAEAPKEDIDDVWRAAEILAEALEEAGWEEVLVDDALARTAAALVKVEAK
B11: GBRAP_184_5187 (protein)
chain: MVVEEELEIEDVAEARAKIAAIGERIAGKKAKLRVIVKAKKITVEIARTIMEGLGAIKAAGNATDITVELVGEMSEEVIDTAVELAKKAGIRVVIAMSEE
B12: GBRAP_11_2656 (protein)
chain: KKEAYKKAAELAEEAAKALQKLIEEGVDDEELIEKLRKLIEELKKLAEEELDEADKKEVEVVVELFEEFLADEENRLQLAEELLAGLRVLAGNFQLKADE
B13: GBRAP_84_7005 (protein)
chain: SREEEIVEITAEILEKASIETKALLLTYLILKNANKAATLALNDLLEEDPEAAVEALDRATEAYEEGKEEEVEKELLEKAKEEGEELAELVERLLELLKE
B14: GBRAP_84_7006 (protein)
chain: EREEEIVKLTKEILEKGSIELKALLLTYLILKNENKAATLALNDLLKEDPEAAVEALDRATEAYEEGKEEEVEKELKEKAKKEGKEVAELVEKLIKLLEE
B15: GBRAP_84_7007 (protein)
chain: SREQEILEITNKILEKGSIELKKKLLTYLILKNENKAATLALNYLLEEDPEAAVEALDEATEAYEEGKEEEVRKELLELAKKEGEEVYALVEELLELIDE
B16: GBRAP_166_4935 (protein)
chain: SLEKIYEETKKKVIELAKKALTADEEERIDLAIEIEELLKEAKEKGLTPEQLKEILLEALKELEEDPEVAEFLLRMILAASEMDEELQDVILEALEEFKK
B17: GBRAP_128_3437 (protein)
chain: AQEELLQEALELLDEIVESDVETAAELAKQLAELLGQLDEESRDEVVEYFEEKAKELTEEKLEAVADALREQVPQLDADTANAVNEMIVILGEQILELEE
B18: GBRAP_160_4322 (protein)
chain: KEELEELEKRIKEIAEEAKKMIKGQSAEEKITIVKVALGDIILEVESNPAVSDELEDKVAEIADAAEAYLDAHPDLSEEEVIALLEEAVKKILELIKEEK
B19: GBRAP_137_3640 (protein)
chain: MKVTIRVERHEDLVEITITVDDPEKAEEVAELITDLAVAHGALAISVEIKEDGTLEAVIWVPVERAEALIAAIVDALQSKFGATVTVEDLDTGEVRTYTP
B20: GBRAP_184_5202 (protein)
chain: AIVERTIEFENEEELKEKLKELLEELKGFKGTVYIHVEAPEITEEMAKLLIEFVKEIKENGYATEIIVDIEGEVSEEVRDLLLDEFAKIGAKVVIALSEE
B21: GBRAP_11_2682 (protein)
chain: RKEALERAAELAERAAELAERLLEEGVDNEELLEELRRALEELRRLVKEHLDEAHRTLVEIAEEELEEALADPENAAAHIERLLAAARVLRYNLEEELEE
B22: GBRAP_125_3139 (protein)
chain: MKAELLALAEALARALGYSEEEIAELRRLGEAHDPAQTIIAILLAEGFEELAELAREVLPKLTPEEIAELRALAESLRDKSREELRAALLAKLKELKAKQ
B23: GBRAP_128_3300 (protein)
chain: MDPALRAEVEALVETIRTGDPAARRAAAEALAALMGSVNDEDAEAIADIIEAAIPELSAEALEILADVLDAARPQLTPEKAALAADVASAALLAAEELAE
B24: GBRAP_52_6059 (protein)
chain: MEERIEELARRIAEAIAAGDLERALELLRRAIKELSVEEIRRMLELAAERVAKLGEEAHERFVELLEEAEELMKEAGISEEEAELIVGDAEAALARAVAA
B25: GBRAP_52_6154 (protein)
chain: MEERAREYAERFVAAVKAGDEEEARAIMEEIAATLDDEEIALFLEHVAELVAGLSPEDRERVVEAVLEFEDIAEAAGHDPELLSYHTARVAGAAYAALQA
B26: GBRAP_52_6151 (protein)
chain: AAARAAAYAREFVAAVRAGDEEKARAIMKEIAATLDDEEIALFLREVARLVAGLSPEDRERVVEAVLEFEDIAVAAGHDEDILSYETARVAGAAYEALQR
B27: GBRAP_52_6153 (protein)
chain: ARERAREYAEAFVAAVKAGDEERARAIMEEIAATLNDEEIELFLEEVARLVEGLTPEERERVVEAVLEFEDIAVAAGHDEELLSYHTARVAGAAYDALQK
B28: GBRAP_64_6479 (protein)
chain: NEEIEELLEELLEAARRLLALFERENPELAPEAQEIVDLLEEAKTASLEERLDLVLEVTDRLHALLRDPRVTPEQRDALLEALDLAMALAALLAEEVEKE
B29: GBRAP_80_6848 (protein)
chain: AEERLAAALAALEALLPEVAEEARELVALARELGVPDEEIAAFLEALNELAKLDPELAAELIREALEDMKELKEEGDSENALAVVRGYTGDALMAAEELE
B30: GBRAP_80_6856 (protein)
chain: AAAALAAALAALKALLPEVAEDAKEIVEIARELGVPDADIADLMEALAELAKVDPELAAELIKELLEELKEEKERGDAERALAVVRGYAGEALMLAEELE
B31: GBRAP_80_6846 (protein)
chain: AAARLAAELAALKALLPEVAEDAKEAVALARELGVPDADIADYLAALNELAKLDPELAAALLKELLADLREEKAEGDSENALAVVRGYTGEALMEAEELE

Target: GABARAP, O95166
Assay: median log2 fold change of GCK-ALFA target abundance (FLAG IP / Myc IP barcode read proportion) (log2 ratio); each designed protein is fused to an ALFA-tag nanobody in HEK293 cells to bring the named protein to FLAG-tagged glucokinase (GCK); Myc marks an untargeted standard; higher = target protein stabilised (more abundant)
Conditions: target protein: 3xFLAG-MCP-GCK-ALFA reporter; HEK293 landing pad (RPLP)
Outline: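 HEK293 landing-pad cells received a recombined binder library fused to the ALFA nanobody and were induced with 2 μg mL^−1 doxycycline, then transfected with a plasmid encoding a FLAG-tagged target and a Myc-tagged standard. Lysates were collected after 48 h for anti-FLAG and anti-Myc immunoprecipitation, and the circular RNA barcodes were reverse transcribed, amplified and sequenced. Target abundance for each binder is the median log2 ratio of FLAG to Myc barcode read proportions. Barcodes had to reach a proportion of at least 10^−7 in both replicates, each binder needed at least 3 barcodes per replicate, a pseudocount of 10^−6 was applied, and the two replicates were pooled.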

Chain of GABARAP, O95166 (O95166 whole entry, the tested form may be a part): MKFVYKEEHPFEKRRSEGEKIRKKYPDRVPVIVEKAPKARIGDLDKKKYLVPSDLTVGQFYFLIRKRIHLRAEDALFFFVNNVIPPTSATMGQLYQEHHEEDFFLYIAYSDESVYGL

Binder | median log2 fold change
B1 | -0.612
B2 | -0.573
B3 | -0.435
B4 | -0.117
B5 | 0.0823
B6 | -0.743
B7 | 0.168
B8 | 0.249
B9 | -0.351
B10 | -0.272
B11 | 0.57
B12 | 0.336
B13 | -0.259
B14 | -0.666
B15 | -0.316
B16 | 0.184

Binder | median log2 fold change
B17 | -0.0498
B18 | 0.161
B19 | -0.0441
B20 | -0.159
B21 | -0.882
B22 | 0.207
B23 | -0.00271
B24 | 0.0176
B25 | 0.0811
B26 | 0.0301
B27 | -0.742
B28 | -0.254
B29 | -0.203
B30 | -0.242
B31 | -0.698
